# Source: PubChem
# Most compounds without a hit are left out; they make up all but 3.5% or so of the library.
# TEAD-YAP inh: TEAD-YAP interaction inhibition | HEK-TIYL cells, TEAD-Gal4/YAP UAS-luciferase luminescence | inhibition, % at 9.12 µM | 640,000 tested, 1.4% active; in the data active = inhibition above about 32%
# GPR151 activ: activators of human GPR151 | PathHunter beta-arrestin GPR151 cells, luminescence | activation, % at 11.2 µM | 650,000 tested, 1% active | AID 1508602; in the data active = activation above about 4.9%
# Target sequence (Q8TDV0 whole entry, looked up): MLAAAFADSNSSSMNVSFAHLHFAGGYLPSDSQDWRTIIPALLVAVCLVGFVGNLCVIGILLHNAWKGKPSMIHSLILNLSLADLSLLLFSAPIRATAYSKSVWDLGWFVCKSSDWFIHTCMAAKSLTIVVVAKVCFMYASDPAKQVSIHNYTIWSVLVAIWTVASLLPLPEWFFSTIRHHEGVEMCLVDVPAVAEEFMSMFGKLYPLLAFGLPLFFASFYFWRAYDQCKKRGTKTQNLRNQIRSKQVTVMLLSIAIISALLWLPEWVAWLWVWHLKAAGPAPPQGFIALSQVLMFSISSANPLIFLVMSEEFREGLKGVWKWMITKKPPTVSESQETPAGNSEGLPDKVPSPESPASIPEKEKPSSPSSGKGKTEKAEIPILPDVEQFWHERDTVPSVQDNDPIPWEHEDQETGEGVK
# MITF inh: human MITF inhibition, primary screen; AlphaScreen MITF homodimerization, bead proximity signal; inhibition, % at 2.6 µM; 650,000 tested, 0.91% active; in the data active = inhibition above about 50%
# FBW7 act: human FBW7 E3 ligase activation, primary screen; normalized activity (activation), % at 26.1 µM; AID 1259310; 650,000 tested, 0.13% active; AlphaScreen FBW7–phospho-cyclin E peptide binding, activator screen; in the data active = normalized activity above about 1.9%;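 also: purified mutant Fbw7 with reduced substrate affinity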
# MITF inh conf: confirmation of human MITF inhibitors | AID 1259372 | shares compounds with MITF inh | 4,700 tested, 16% active | inhibition, % at 2.6 µM | AlphaScreen MITF homodimerization, biotin/His-MITF beads;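 active = inhibition above a cutoff derived from the DMSO control wells, cut at about 28% in these data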;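 also: inhibitors lower the bead chemiluminescence by keeping MITF from dimerizing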
# AlphaScreen DR: optically interferes with AlphaScreen signal in dose response; shares compounds with MITF inh; AlphaScreen optical interference counterscreen, cell-free; IC50, µM; 480 tested, 6% active; AID 1259373; call rule not given here
# AlphaScreen intf2: optically interferes with AlphaScreen signal | shares compounds with MITF inh | AID 1259376 | 4,700 tested, 7.6% active | LysRS AlphaScreen counterscreen, signal interference, triplicate | inhibition, % at 2.6 µM;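 active = inhibition above a cutoff derived from the DMSO control wells, cut at about 30% in these data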
# A number is an active result; - = inactive; . = not tested or not shown.
SMILES,TEAD-YAP inh,GPR151 activ,MITF inh,FBW7 act,MITF inh conf,AlphaScreen intf2,others
C=CCc1ccc(OCCN(C)C)c(OC)c1,-,-,81.8,-,-,-,
CCC(C)(C)NC(=O)C(c1cccnc1)N(C(=O)c1csnn1)c1cc(C)ccc1C (stereo not given),-,-,-,-,.,.,
O=[N+]([O-])c1ccc(CN2CCC(N3CCN(c4ccccc4)CC3)CC2)cc1,-,-,78,-,-,-,
CC(C)CC(c1nnnn1CC1CCCO1)N1CCN(c2ccc(F)cc2)CC1 (stereo not given),-,-,-,-,.,.,
Cc1c(N=Cc2c(O)[nH]c(=O)c3ccccc23)c(=O)n(-c2ccccc2)n1C,-,-,-,-,.,.,
NC(=O)c1ccc2nc(-c3cccs3)sc2c1,33.3,-,72.5,-,60.0,-,AlphaScreen DR=-
Cc1cccc(N=C2NC(=O)/C(=C\c3ccc(OCC(C)C)cc3)S2)c1,-,-,-,-,.,.,
Cc1ccc(COc2ccc(/C=N/N=C3\NC(=O)C(CC(=O)O)S3)cc2)cc1 (stereo not given),-,-,52.8,-,35.1,-,AlphaScreen DR=-
CCc1nc(SCC(=O)c2ccc(OC)cc2)n[nH]1,-,-,51,-,-,-,
CSc1ccc(CN2CCC(O)CC2)cc1,-,-,-,-,.,.,
Nc1nc2ccccc2n1CCCOc1ccc(Br)cc1,-,-,-,-,.,.,
CN(CC(=O)NCC1CCCO1)S(=O)(=O)c1cccc2cnccc12 (stereo not given),-,-,-,-,.,.,
CCCOc1ccc(-c2cc(C)nc(-c3ccc(OCCC)cc3)c2)cc1,-,-,-,-,.,.,
Cc1ccc(-c2cc(C(F)(F)F)n3nc(C(=O)Nc4cc(Cl)ccc4Cl)c(Cl)c3n2)cc1,-,-,-,-,.,.,
Cc1cc(C(=O)OCCN(C)C2=NS(=O)(=O)c3ccccc32)ccc1[N+](=O)[O-],-,-,-,-,.,.,
Nc1cc(Br)cnc1N,-,-,78,-,80,-,AlphaScreen DR=-
CCCCOc1ccccc1C1NC(=O)NC(C)=C1C(=O)OCC(F)(F)F (stereo not given),-,-,-,-,.,.,
COc1ccc(OCC(O)CN2CCN(C(=O)c3ccccc3)CC2)cc1 (stereo not given),-,-,-,-,.,.,
O=C(Nc1ccc(N2CCOCC2)cc1)c1cnc(N2CCC(N3CCOCC3)CC2)s1,-,-,-,-,.,.,
COc1cc(CN2CCN(Cc3ccco3)CC2)cc(OC)c1O,-,-,76,-,-,-,
CN(C)CC(C)(C)CNCC(O)COCc1ccccc1F (stereo not given),-,-,78,-,-,-,
Nc1ncnc(Nc2ccc(N=Nc3ccccc3)cc2)c1[N+](=O)[O-],-,-,-,-,.,.,
Cc1nc(C)c(C(=O)Nc2ccc(Br)cc2)o1,-,-,56,-,-,-,
O=C(c1ccccc1Cl)N1CCN(c2ccc([N+](=O)[O-])cc2)CC1,-,-,97,-,-,-,
O=C(/C=C/c1ccccc1)Oc1ccc([N+](=O)[O-])cc1,-,-,-,-,.,.,
SMILES,TEAD-YAP inh,GPR151 activ,MITF inh,FBW7 act,MITF inh conf,AlphaScreen intf2,others
COc1ccc(/C=N/NC(=O)c2cc(-c3ccc(C)o3)[nH]n2)cc1,-,-,-,-,.,.,
COc1ccc(CN2CCN(Cc3ccc(Br)cc3)CC2)c(OC)c1,-,-,-,-,.,.,
CCOc1ccc(CSC2=NCCN2)cc1[N+](=O)[O-],-,-,-,-,.,.,
COc1ccc(/C(N)=N/OC(=O)c2ccccc2C)cc1,-,-,-,-,.,.,
Cc1nc(NCc2c(C)nn(C)c2Cl)sc1-c1ccn(C2CCOC2)n1 (stereo not given),-,-,54,-,-,-,
O=C(CN1C(=O)COc2ccc(Cl)cc21)NC1CCCCCC1,-,-,-,-,.,.,
Cc1cc(O)ccc1C1CCCCC1,-,-,-,-,.,.,
CC(O)(CNCCN1CCOCC1)COc1ccc(Cl)cc1 (stereo not given),-,-,55,-,73,-,AlphaScreen DR=-
COc1cccc(N2CCN(CC(O)COCC3=CCC4CC3C4(C)C)CC2)c1 (stereo not given),-,-,73,-,-,-,
CCN1CCN(CCOc2ccc3ccccc3c2Cl)CC1,-,-,58,-,-,-,
Cc1ccc(OCC(=O)O/N=C(\N)c2cccc([N+](=O)[O-])c2)c(C)c1,-,-,-,-,.,.,
Cc1cc(S(=O)(=O)Nc2cc3c4c(c2)CCN4C(=O)CC3)ccc1F,-,-,-,-,.,.,
CCOc1ccc(-n2c(SCC#N)nc3c(sc(=S)n3-c3cccc(OC)c3)c2=O)cc1,-,-,-,-,.,.,
CC(C(=O)N1CCN(Cc2ccccc2)CC1)N(c1ccc(Cl)cc1)S(C)(=O)=O (stereo not given),-,-,83.0,-,-,-,
CC(=O)c1cccc(NC(=O)c2cc3ccccc3o2)c1,-,-,-,-,.,.,
CCC(C)NCCOCCOc1ccc(C)cc1Cl (stereo not given),-,-,76.5,-,-,-,
CSCCNC(=O)CC1C(=O)NCCN1Cc1cccc(F)c1 (stereo not given),-,-,-,-,.,.,
COc1cccc2cc(C(=O)Nc3c(F)cccc3F)c(=O)oc12,-,-,-,-,.,.,
COc1cccc(OC)c1C(=O)N1CCN(Cc2ccccc2C(F)(F)F)CC1,-,-,52,-,-,-,
O=C(Nc1ccc(Cl)cc1)c1cc(Cl)ccc1[N+](=O)[O-],-,-,-,-,.,.,
CCCS(=O)(=O)N1CCN(Cc2ccc(OC)c(OC)c2)CC1,-,-,53,-,-,-,
CCOc1ccccc1NC(=S)NNC(=O)c1ccccn1,-,-,113.8,-,116.8,100.3,
CC1CN(CCOc2ccc(Cl)cc2Cl)CC(C)O1 (stereo not given),-,-,-,-,.,.,
CCCCCNc1nc(-c2ccco2)c2c(c1C#N)CCCC2,-,-,-,-,.,.,
O=C1N[C@@H](Cc2ccc(Cl)cc2)C(=O)N2CCN(C(=O)NCc3ccccc3)C[C@H]12,-,-,72.6,-,71.1,-,AlphaScreen DR=-
SMILES,TEAD-YAP inh,GPR151 activ,MITF inh,FBW7 act,MITF inh conf,AlphaScreen intf2,others
Cc1cccc(NC(=S)NNC(=O)CC(C)O)c1C (stereo not given),-,-,57.0,-,-,-,
CCC1CCCCN1C(=O)Cn1nc(C)n2c(cc3ccsc32)c1=O (stereo not given),-,-,60.6,-,-,-,
COc1cccc2cc(-c3csc(Nc4cccc(F)c4)n3)c(=O)oc12,-,-,55,-,-,-,
CCOc1ccc(-c2ccc(NC(=O)c3c(OC)cccc3OC)cc2)nn1,-,-,99,-,-,-,
CCC(C)NCCOc1cccc(Br)c1 (stereo not given),-,-,61,-,45,-,AlphaScreen DR=-
CC(O)CNCCCCOc1ccc2ccccc2c1Br (stereo not given),-,-,71,-,53,40,
